Laboratory results from ChEMBL document CHEMBL2218924, “A broad activity screen in support of a chemogenomic map for kinase signalling research and drug discovery” (Biochem J, 2013).

Target: Tyrosine-protein kinase receptor UFO (Homo sapiens) (UniProt P30530)
Conditions: at 10 µM

Tyrosine-protein kinase receptor UFO (Homo sapiens), sequence (P30530 whole entry): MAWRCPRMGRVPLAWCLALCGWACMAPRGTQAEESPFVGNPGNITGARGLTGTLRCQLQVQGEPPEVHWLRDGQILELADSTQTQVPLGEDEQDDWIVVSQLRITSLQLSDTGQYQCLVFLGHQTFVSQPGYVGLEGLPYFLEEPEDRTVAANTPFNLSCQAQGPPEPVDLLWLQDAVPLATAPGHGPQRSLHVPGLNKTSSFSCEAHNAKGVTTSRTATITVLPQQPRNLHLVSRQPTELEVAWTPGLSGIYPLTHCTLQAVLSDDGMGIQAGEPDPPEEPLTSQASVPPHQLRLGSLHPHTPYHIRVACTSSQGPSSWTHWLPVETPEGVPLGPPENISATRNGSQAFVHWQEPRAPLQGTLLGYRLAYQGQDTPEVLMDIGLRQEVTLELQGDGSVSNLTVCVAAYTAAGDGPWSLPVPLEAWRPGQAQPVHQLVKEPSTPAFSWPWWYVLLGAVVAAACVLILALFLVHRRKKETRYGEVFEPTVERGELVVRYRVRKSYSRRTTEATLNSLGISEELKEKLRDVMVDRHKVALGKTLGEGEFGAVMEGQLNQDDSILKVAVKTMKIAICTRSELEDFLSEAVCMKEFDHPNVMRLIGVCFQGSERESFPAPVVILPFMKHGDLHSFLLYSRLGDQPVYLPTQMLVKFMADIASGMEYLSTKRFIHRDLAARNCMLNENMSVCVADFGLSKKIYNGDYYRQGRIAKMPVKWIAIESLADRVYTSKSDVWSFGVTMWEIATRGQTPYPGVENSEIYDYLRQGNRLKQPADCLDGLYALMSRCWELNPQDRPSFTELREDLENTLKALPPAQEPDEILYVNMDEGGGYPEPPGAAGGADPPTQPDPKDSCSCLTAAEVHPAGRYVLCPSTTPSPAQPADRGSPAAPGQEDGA

Question: For `c1cc(-c2cnn3cc(-c4ccc(OCCN5CCCCC5)cc4)cnc23)ccn1`, which residual activity is on record?
Answer: The residual activity was 24%.

Question: For `COC(=O)[C@@]1(O)C[C@H]2O[C@]1(C)n1c3ccccc3c3c4c(c5c6ccccc6n2c5c31)C(=O)NC4`, which residual activity is on record?
Answer: The residual activity was -3%.

Question: With `O=C1c2ccccc2-c2nc3nnnn3nc21` as the molecule, how does the residual activity read?
Answer: The residual activity was 42%.

Question: `O=[N+]([O-])/C=C/c1ccc2c(c1)OCO2` was tested. Which residual activity did it give?
Answer: The residual activity was 81%.

Question: Which residual activity does the source give for `C[S+]([O-])c1ccc(-c2nc(-c3ccc(F)cc3)c(-c3ccncc3)[nH]2)cc1` (configuration not stated) here?
Answer: Its residual activity is 119%.

Question: `CC(C)[C@H](CO)Nc1nc(Nc2cccc(Cl)c2)c2ncn(C(C)C)c2n1` was tested. Which residual activity did it give?
Answer: The residual activity was 31%.

Question: For `O=C1NC(=O)c2c1c1c3ccccc3n3c1c1c2c2ccccc2n1C1CCC3O1`, which residual activity is on record?
Answer: The residual activity was 87%.

Question: For `O=c1[nH]c2ccccc2n1C1CCN(Cc2ccc(-c3nc4cc5[nH]cnc5cc4nc3-c3ccccc3)cc2)CC1`, which residual activity is on record?
Answer: Its residual activity is 64%.

Question: For `COc1cc(OC)c(/C=C2\C(=O)Nc3ccccc32)c(OC)c1`, which residual activity is on record?
Answer: The residual activity was 71%.

Question: With `N/C(=N\[N+](=O)[O-])N/N=C\c1ccc(-c2cccc([N+](=O)[O-])c2)o1` as the molecule, how does the residual activity read?
Answer: Its residual activity is 93%.

Question: Which residual activity does the source give for `CCn1cnc2c(Nc3cccc(Cl)c3)nc(N[C@@H]3CCCC[C@@H]3N)nc21` here?
Answer: Its residual activity is 21%.

Question: For `O=C1Nc2ccc3ncsc3c2/C1=C/c1c[nH]cn1`, which residual activity is on record?
Answer: Its residual activity is 8%.

Question: `COc1cc2ncnc(Nc3ccc(OCc4ccccc4)cc3)c2cc1OC` was tested. Which residual activity did it give?
Answer: The residual activity was 48%.

Question: Which residual activity does the source give for `COc1ccc2c(c[n+](C)c3c4cc5c(cc4ccc23)OCO5)c1OC` here?
Answer: Its residual activity is 44%.

Target: Protein-tyrosine kinase 6 (Homo sapiens) (UniProt Q13882)
Conditions: at 1 µM

Protein-tyrosine kinase 6 (Homo sapiens), sequence (Q13882 whole entry, looked up): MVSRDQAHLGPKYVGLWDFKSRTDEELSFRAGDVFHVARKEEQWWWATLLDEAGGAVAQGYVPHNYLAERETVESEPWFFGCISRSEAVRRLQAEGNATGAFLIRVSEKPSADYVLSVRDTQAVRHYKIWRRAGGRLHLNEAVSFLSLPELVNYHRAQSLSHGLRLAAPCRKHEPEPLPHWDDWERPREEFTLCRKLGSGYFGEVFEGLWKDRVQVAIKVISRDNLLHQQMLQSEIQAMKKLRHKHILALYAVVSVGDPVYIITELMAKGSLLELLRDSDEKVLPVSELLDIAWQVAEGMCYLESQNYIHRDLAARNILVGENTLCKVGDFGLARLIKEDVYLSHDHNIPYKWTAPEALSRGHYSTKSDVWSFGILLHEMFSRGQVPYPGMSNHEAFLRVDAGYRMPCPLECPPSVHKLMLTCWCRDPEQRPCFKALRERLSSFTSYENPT

Question: Which residual activity does the source give for `CCc1nc(-c2ccc(OC)cc2)[nH]c1-c1ccncc1` here?
Answer: Its residual activity is 110%.

Question: For `c1cc(-c2cnn3cc(-c4ccc(OCCN5CCCCC5)cc4)cnc23)ccn1`, which residual activity is on record?
Answer: Its residual activity is 53%.

Question: `COC(=O)[C@@]1(O)C[C@H]2O[C@]1(C)n1c3ccccc3c3c4c(c5c6ccccc6n2c5c31)C(=O)NC4` was tested. Which residual activity did it give?
Answer: Its residual activity is 19%.

Question: Which residual activity does the source give for `O=[N+]([O-])/C=C/c1ccc2c(c1)OCO2` here?
Answer: The residual activity was 113%.

Question: For `C[S+]([O-])c1ccc(-c2nc(-c3ccc(F)cc3)c(-c3ccncc3)[nH]2)cc1` (configuration not stated), which residual activity is on record?
Answer: Its residual activity is 59%.

Question: Which residual activity does the source give for `O=c1[nH]c2ccccc2n1C1CCN(Cc2ccc(-c3nc4cc5[nH]cnc5cc4nc3-c3ccccc3)cc2)CC1` here?
Answer: The residual activity was 110%.

Question: How did the residual activity turn out when `COc1cc(OC)c(/C=C2\C(=O)Nc3ccccc32)c(OC)c1` was run?
Answer: Its residual activity is 104%.

Question: With `N/C(=N\[N+](=O)[O-])N/N=C\c1ccc(-c2cccc([N+](=O)[O-])c2)o1` as the molecule, how does the residual activity read?
Answer: Its residual activity is 97%.

Question: For `CCn1cnc2c(Nc3cccc(Cl)c3)nc(N[C@@H]3CCCC[C@@H]3N)nc21`, which residual activity is on record?
Answer: Its residual activity is 94%.

Question: Which residual activity does the source give for `CC(C)(C)c1cc(C=C(C#N)C#N)cc(Br)c1O` here?
Answer: Its residual activity is 109%.

Question: `O=C1Nc2ccc3ncsc3c2/C1=C/c1c[nH]cn1` was tested. Which residual activity did it give?
Answer: Its residual activity is 66%.

Question: How did the residual activity turn out when `COc1cc2ncnc(Nc3ccc(OCc4ccccc4)cc3)c2cc1OC` was run?
Answer: Its residual activity is 30%.

Question: With `COc1ccc2c(c[n+](C)c3c4cc5c(cc4ccc23)OCO5)c1OC` as the molecule, how does the residual activity read?
Answer: The residual activity was 110%.
